Test [1] in a line: compounds binding Alexa647 anti-His antibody – biochemical, small-molecule microarray, 635 nm fluorescence, artefact control for SMM control protein annotation, primary screen (AID 1128).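 Note: score merges feature fluorescence with signal-to-noise for each printed compound spot.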 As to conditions: higher = more signal.
Test [2] deals with Human papillomavirus type 1a E7 protein (residues 1-88). As to the kind of experiment: HPV1a E7 small-molecule binders, primary screen, biochemical, small-molecule microarray, residues 1-88, 635 nm (AID 1129). Particulars: small-molecule microarray binding, fluorescence 635 nm; higher = more signal.
The target of test [3] is Focal adhesion kinase 1 (Homo sapiens) (UniProt Q05397). As to the kind of experiment: PTK2 protein binding on printed compound slides – biochemical, small-molecule microarray, 635/667 nm fluorescence, BSA, DTT, primary screen (AID 1130).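 Note: composite of spot emission at 667 nm and signal to noise over triplicate slides.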 As to conditions: 635 nm fluorescence, higher = more signal.
Test [4] concerns Fibrinogen (Alexa647-labelled). Put plainly: Alexa647-fibrinogen binding to printed small molecules – biochemical, small-molecule microarray, 635/667 nm fluorescence, artefact control for SMM control-protein annotation, profiling panel (AID 1131).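 Note: z-score merges 667 nm fluorescence with per-spot signal-to-noise over triplicate slides.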 As to conditions: fibrinogen-A647 binding fluorescence, higher = more signal.
Test [5] concerns the target Follistatin (Homo sapiens) (UniProt P19883). As to the kind of experiment: FST protein binding to printed compounds – biochemical, small-molecule microarray, 635/667 nm fluorescence, primary screen (AID 1132). As to conditions: 635 nm fluorescence, higher = more signal.
Test [6] deals with Fibroblast growth factor 2 (Homo sapiens) (UniProt P09038). Put plainly: basic fibroblast growth factor binding to printed compounds – biochemical, small-molecule microarray, 635/667 nm fluorescence, primary screen (AID 1133). As to conditions: FGF2, fluorescence 635/667, higher = more signal.
A short description of test [7]: JC-1 mitochondrial potential readout, lung cancer cells – cell-based, A549, JC-1 fluorescence, basal, 24 h, 100 nL, profiling panel (AID 1138).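 Note: A549 lung adenocarcinoma cells under basal conditions with no added stimulus; test concentration not given here.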 As to conditions: higher = more signal.
A further test has as its system Lefty1. Put plainly: Lefty1 protein binding to printed compounds – biochemical, small-molecule microarray, 635/667 nm fluorescence, primary screen (AID 1139). Particulars: fluorescence 635/667, higher = more signal.
In test [8] the test system is wheat germ agglutinin (Triticum aestivum), Alexa647-labelled. As to the kind of experiment: Alexa647-WGA lectin binding to printed small molecules – biochemical, small-molecule microarray, 635/667 nm fluorescence, artefact control for SMM control-protein annotation, profiling panel (AID 1140).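 Note: score merges 667 nm feature emission with signal to noise over triplicate slides.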 Particulars: WGA-A647 binding, 635 nm fluorescence, higher = more signal.
For test [9], the target named is Luciferin 4-monooxygenase (Photinus pyralis) (UniProt P08659). As to the kind of experiment: inhibition of purified Photinus pyralis luciferase – biochemical, luminescence, purified enzyme, 2006 set, primary screen (AID 1141).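 Note: cell-free assay with purified firefly luciferase at 100 ng per well in PBS; test concentration not given here.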 Particulars: purified firefly luciferase, SteadyGlo luminescence, 30 min; higher = more signal, called active from +8 up or from −8 down.
Test [10] concerns Wnt5a (protein binding on small-molecule microarray). As to the kind of experiment: small molecules binding Wnt5a protein – biophysical, small-molecule microarray, 635/667 nm fluorescence, primary screen (AID 1142).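 Note: fluorescence read at 667 nm with signal to noise per printed feature.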 Particulars: 635 nm fluorescence, higher = more signal.
Test [11] can be described thus: ATP-based viability of Huh7 replicon cells – cell-based, CellTiter-Glo luminescence, basal, 48 h, cytotoxicity control for HCV replication inhibitor project, primary screen (AID 1143).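 Note: Huh7 hepatoma cells carrying a hepatitis C replication reporter with no stimulus; test concentration not given here.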 Particulars: higher = more signal, called active from +8 up or from −8 down.
The nature of test [12]: Pseudomonas biofilm growth suppression – PAO1 strain, BacTiter-Glo luminescence, LB-PBS, primary screen (AID 1144). Particulars: P. aeruginosa PAO1 biofilm, 12 h, higher = more signal.
A short description of test [13]: basal CRE-LacZ reporter activity in PC12 – cell-based, unstimulated, primary screen (AID 1145). As to conditions: no forskolin, luminescence, 4.5 h, higher = more signal, called active from +8 up or from −8 down.
Test [14] can be described thus: forskolin-driven CRE-LacZ activity in PC12 – cell-based, CRE-LacZ reporter, forskolin-stimulated, primary screen (AID 1146).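 Note: PC12 cells with 6xCRE LacZ reporter stimulated by forskolin 10 µM; beta-galactosidase reporter signal reflecting CREB driven transcription.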 Particulars: luminescence, 4.5 h, higher = more signal, called active from +8 up or from −8 down.
The target in test [15] is Streptavidin (Streptomyces avidinii) (UniProt P22629). As to the kind of experiment: compounds binding control protein streptavidin – biophysical, small-molecule microarray, 635/667 nm fluorescence, artefact control for SMM compound annotation, primary screen (AID 1147).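 Note: signal reflects streptavidin binding to arrayed compounds as a control protein.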 Particulars: higher = more signal.
Test [16] is described as follows: probe aInhba binding on compound microarray – biochemical, small-molecule microarray, 635/667 nm fluorescence, primary screen (AID 1148).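 Note: score merges 667nm spot fluorescence with signal-to-noise for antibody binding to printed compounds.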 As to conditions: higher = more signal.
In test [17] the target is Torsin-1A (Homo sapiens) (UniProt O14656). As to the kind of experiment: TOR1A wild-type binding on microarray – cell lysate, small-molecule microarray, lysate, 635/667 nm, primary screen (AID 1149). As to conditions: COS7 hTOR1A-WT lysate, 635 nm fluorescence, higher = more signal.
The target is the same in test [18]. As to the kind of experiment: torsin A mutant lysate binding on microarrays – cell lysate, small-molecule microarray, COS7 lysate, 635/667 nm fluorescence, primary screen (AID 1150).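 Note: score pools 667 nm emission and signal to noise measuring lysate protein binding.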 As to conditions: COS7 hTOR1A mutant lysate, 635 nm fluorescence, higher = more signal.
The test system of test [19] is Sonic hedgehog protein (Shh). As to the kind of experiment: Sonic hedgehog microarray binding compounds – biochemical, small-molecule microarray, 635/667 nm fluorescence, primary screen (AID 1151).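 Note: Shh protein binding to compounds spotted on small-molecule microarray slides; score combines spot fluorescence intensity with signal-to-noise across triplicate slides.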 Particulars: 635 nm fluorescence, higher = more signal.

SMILES strings stand for the structures. Activity calls are given as the source filed them. Unless noted, the rule behind the calls is not given here.

Chain of Torsin-1A (Homo sapiens) (O14656 whole entry, looked up): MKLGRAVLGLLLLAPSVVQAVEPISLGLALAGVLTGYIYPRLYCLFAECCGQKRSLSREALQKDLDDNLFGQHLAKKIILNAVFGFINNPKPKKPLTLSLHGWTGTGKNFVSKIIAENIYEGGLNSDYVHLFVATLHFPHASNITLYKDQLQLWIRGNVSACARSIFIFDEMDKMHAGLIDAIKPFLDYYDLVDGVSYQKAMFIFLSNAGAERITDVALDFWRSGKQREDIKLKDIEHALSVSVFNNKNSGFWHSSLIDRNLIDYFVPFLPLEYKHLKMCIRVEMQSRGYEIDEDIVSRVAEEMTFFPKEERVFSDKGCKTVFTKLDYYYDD
Chain of Streptavidin (Streptomyces avidinii) (P22629 whole entry, looked up): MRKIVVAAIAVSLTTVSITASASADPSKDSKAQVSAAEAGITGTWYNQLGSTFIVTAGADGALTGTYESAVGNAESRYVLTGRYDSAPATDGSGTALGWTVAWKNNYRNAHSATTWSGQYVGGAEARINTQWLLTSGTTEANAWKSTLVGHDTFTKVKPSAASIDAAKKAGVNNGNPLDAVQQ
Chain of Luciferin 4-monooxygenase (Photinus pyralis) (P08659 whole entry, looked up): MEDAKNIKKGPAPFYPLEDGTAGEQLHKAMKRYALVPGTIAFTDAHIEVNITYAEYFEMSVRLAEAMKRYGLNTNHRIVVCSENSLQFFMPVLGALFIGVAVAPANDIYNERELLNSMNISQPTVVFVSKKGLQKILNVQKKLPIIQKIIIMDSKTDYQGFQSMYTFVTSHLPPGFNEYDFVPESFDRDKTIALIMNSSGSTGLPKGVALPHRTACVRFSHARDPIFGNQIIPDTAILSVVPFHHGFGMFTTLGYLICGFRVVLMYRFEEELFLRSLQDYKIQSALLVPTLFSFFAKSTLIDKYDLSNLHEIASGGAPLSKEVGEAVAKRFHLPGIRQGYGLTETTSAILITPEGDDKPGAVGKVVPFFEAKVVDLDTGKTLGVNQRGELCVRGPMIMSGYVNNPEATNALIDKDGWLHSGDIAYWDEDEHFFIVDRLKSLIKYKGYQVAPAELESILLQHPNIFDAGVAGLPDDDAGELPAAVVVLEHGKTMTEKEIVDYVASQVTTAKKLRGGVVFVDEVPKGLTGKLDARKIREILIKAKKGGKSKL
Chain of Follistatin (Homo sapiens) (P19883 whole entry, looked up): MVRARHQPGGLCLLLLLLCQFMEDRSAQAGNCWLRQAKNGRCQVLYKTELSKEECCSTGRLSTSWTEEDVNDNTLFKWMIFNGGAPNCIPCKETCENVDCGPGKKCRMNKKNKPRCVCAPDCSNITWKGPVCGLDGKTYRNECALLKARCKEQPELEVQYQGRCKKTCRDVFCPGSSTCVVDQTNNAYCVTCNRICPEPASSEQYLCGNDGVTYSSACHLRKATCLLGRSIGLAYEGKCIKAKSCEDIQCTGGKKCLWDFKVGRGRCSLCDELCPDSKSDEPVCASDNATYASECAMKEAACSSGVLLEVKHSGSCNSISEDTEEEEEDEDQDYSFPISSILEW
Chain of Fibroblast growth factor 2 (Homo sapiens) (P09038 whole entry, looked up): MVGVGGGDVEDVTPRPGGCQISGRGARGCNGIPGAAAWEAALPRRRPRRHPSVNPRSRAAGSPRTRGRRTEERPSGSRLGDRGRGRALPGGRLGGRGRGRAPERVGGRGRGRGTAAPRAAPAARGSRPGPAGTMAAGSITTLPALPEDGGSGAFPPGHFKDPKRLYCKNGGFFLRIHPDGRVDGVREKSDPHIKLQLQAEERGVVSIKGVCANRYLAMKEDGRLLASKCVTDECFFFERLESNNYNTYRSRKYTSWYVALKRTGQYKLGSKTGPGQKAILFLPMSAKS
Chain of Focal adhesion kinase 1 (Homo sapiens) (Q05397 whole entry, looked up): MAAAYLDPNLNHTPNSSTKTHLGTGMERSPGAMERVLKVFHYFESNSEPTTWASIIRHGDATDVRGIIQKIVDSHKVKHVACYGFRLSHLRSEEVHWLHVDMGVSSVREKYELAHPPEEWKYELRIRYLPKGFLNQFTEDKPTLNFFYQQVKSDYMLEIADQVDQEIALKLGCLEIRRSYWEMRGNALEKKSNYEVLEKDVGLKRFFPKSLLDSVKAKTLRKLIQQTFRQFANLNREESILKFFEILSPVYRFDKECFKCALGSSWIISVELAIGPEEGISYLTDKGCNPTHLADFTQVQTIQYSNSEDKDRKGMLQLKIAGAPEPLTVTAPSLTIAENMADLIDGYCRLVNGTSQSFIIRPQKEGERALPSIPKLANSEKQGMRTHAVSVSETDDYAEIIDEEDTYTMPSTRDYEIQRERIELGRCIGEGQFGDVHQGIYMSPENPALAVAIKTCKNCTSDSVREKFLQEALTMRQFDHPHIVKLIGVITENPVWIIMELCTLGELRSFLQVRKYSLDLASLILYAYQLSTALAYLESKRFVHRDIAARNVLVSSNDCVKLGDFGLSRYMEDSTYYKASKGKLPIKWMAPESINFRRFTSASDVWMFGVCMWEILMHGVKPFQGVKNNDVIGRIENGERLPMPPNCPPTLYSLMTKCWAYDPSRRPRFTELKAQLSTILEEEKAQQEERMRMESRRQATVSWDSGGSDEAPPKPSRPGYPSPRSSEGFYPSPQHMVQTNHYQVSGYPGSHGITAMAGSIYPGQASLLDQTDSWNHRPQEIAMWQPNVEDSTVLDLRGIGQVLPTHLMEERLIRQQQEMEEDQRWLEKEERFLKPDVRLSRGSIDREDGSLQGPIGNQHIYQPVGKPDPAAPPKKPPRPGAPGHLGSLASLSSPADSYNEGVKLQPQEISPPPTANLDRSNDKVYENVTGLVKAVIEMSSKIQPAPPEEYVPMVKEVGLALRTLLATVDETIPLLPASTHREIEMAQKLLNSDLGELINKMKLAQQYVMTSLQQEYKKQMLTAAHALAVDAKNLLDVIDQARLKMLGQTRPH

Turning to `O=C1NC(=O)C2C1C=CC(C(O)c1cc(C(F)(F)F)cc(C(F)(F)F)c1)N2Nc1ccc(Cl)cc1Cl` (stereo not given), the composite z-score in test [1] is 0.864; in test [2], 1.05; in test [3] it was 0.46; in test [4], -0.607; in test [5], 0.109; in test [6], -0.544. Besides, the composite z-score in the test on Lefty1 was -1.03; in test [8], 0.802; in [10] it was 0.465; in test [15], 0.416; in [16], 0.069; with Torsin-1A (Homo sapiens) [17], -0.371. Also, the composite z-score with Torsin-1A (Homo sapiens) [18] is 0.357; in test [19], -0.384. The z-score in [7] was -0.836; in [9], 0.172 (inactive); in test [11], -1.32 (inactive); in test [12], -0.673 (inactive); in [13], -0.329 (inactive); in test [14] it was 0.78 (inactive).
`C[C@]1(C(=O)NCCN2CCOCC2)c2ccccc2C(=O)N(Cc2ccc(OC(F)(F)F)cc2)[C@H]1c1ccc(CO)cc1`: the composite z-score is 2.24 in test [1]; 0.634 in test [2]; -0.108 in [3]; 0.915 in [4]; 0.536 in [5]; -0.38 in test [6]. Further, the composite z-score is -0.355 in the test on Lefty1; 0.55 in [8]; -0.333 in [10]; -0.152 in [15]; -0.101 in [16]; 0.816 with Torsin-1A (Homo sapiens) [17]. The composite z-score was 0.853 with Torsin-1A (Homo sapiens) [18] and -0.704 in test [19]. Further, the z-score was 1.68 in test [7]; -0.0852 (inactive) in test [9]; -0.653 (inactive) in test [11]; -0.67 (inactive) in [12]; -0.412 (inactive) in [13]; -0.51 (inactive) in test [14].
For `COc1cc2c(cc1OC)CN(C(=O)[C@H]1[C@@H]3C(=O)O[C@@H](c4ccccc4)[C@@H](c4ccccc4)N3[C@@H](c3ccc(OCCO)cc3)[C@]13C(=O)Nc1ccc(C#CCCO)cc13)CC2`, the composite z-score was determined as 1.43 in [1]; 1.22 in test [2]; 0.541 in test [3]; 0.939 in test [4]; 1.35 in test [5]; 0.742 in test [6]. In addition, the composite z-score with Lefty1 came to 1.14; in test [8], 1.01; in [10], 0.455; in [15], 1.31; in test [16], 0.659; with Torsin-1A (Homo sapiens) [17], 0.272. For the same compound, the figures for the composite z-score (with Torsin-1A (Homo sapiens) [18]; in test [19]) were 0.764 and 1.62, respectively. The z-score is -0.96 in test [7]; 0.268 (inactive) in test [9]; 0.0229 (inactive) in test [11]; -0.0983 (inactive) in test [12]; -0.61 (inactive) in test [13]; -0.48 (inactive) in test [14].
As to `O=c1cccc(-c2ccc(C(F)(F)F)cc2)o1`, the composite z-score was 0.728 in test [1]; -0.955 in [2]; -0.136 in [3]; -1.1 in test [4]; -0.398 in test [5]; -0.41 in test [6]. For the same compound, the composite z-score is -1.03 with Lefty1; -0.399 in test [8]; -0.281 in test [10]; -0.43 in [15]; -0.0963 in test [16]; -0.848 with Torsin-1A (Homo sapiens) [17]. Moreover, the composite z-score was -0.476 with Torsin-1A (Homo sapiens) [18] and -0.559 in test [19]. Besides, the z-score in test [7] was 0.77; in test [9], 0.854 (inactive); in test [11] it was 0.421 (inactive); in [12], 0.634 (inactive); in [13], -0.275 (inactive); in test [14] it was -0.145 (inactive).

The values are drawn from PubChem BioAssay.
